Laboratory results published in PubChem BioAssay (NCATS).
Results filed as inconclusive are left out. Calls of active or inactive are those of the source. Calls come from the whole dose curve; as a rule, active = well fitted curve in the direction sought with a large enough effect; inconclusive = small, poorly fitted or top-dose-only effect, or another doubt; inactive = no such curve, though single readings can be large or run the other way.

Legend:
[1] = molecular target: T1, Hexokinase-4 (Homo sapiens) + Glucokinase regulatory protein (Homo sapiens) (UniProt P35557+Q14397); assay: qHTS assay for inhibitors of recombinant human GCK-GKRP interaction: Diaphorase-coupled assay (AID 743205); conditions: G6PDH/diaphorase resorufin fluorescence; series mostly up to 57.5 µM
Outline: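 A kinetic fluorescence read (Ex 525/Em 590 nm, every minute for 30 minutes) tracked resorufin from a G6PDH-diaphorase coupled GCK reaction. It contained 10 nM GST-GCK, 10 nM FLAG-GKRP, 5 mM glucose, 0.4 mM ATP in Hepes pH 7.6. Normalized to with/without-enzyme DMSO controls.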

[2] = molecular target: T1, Hexokinase-4 (Homo sapiens) + Glucokinase regulatory protein (Homo sapiens); assay: qHTS assay for inhibitors of recombinant human GCK-GKRP interaction: ADP-Glo assay (AID 743206); conditions: ADP-Glo luminescence, 60 min; series mostly up to 76.9 µM;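 note: plate controls were DMSO plus enzyme for no effect and no enzyme for full effect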
Outline: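 Pin-transferred compounds meet a 15 nM GST-GCK/15 nM FLAG-GKRP/2 uM S6P mix (dispense concentrations). ATP is then added to 0.4 mM final with 5 mM glucose, and the reaction runs 60 min at room temperature. ADP is quantified luminescently.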

[3] = molecular target: T1, Hexokinase-4 (Homo sapiens) + Glucokinase regulatory protein (Homo sapiens); assay: qHTS assay for inhibitors of recombinant human GCK-GKRP interaction: HTRF assay (AID 743207); conditions: recombinant GCK-GKRP HTRF binding, 60 min, with sorbitol-6-phosphate; series mostly up to 57.5 µM;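 note: 0% = DMSO with GCK present and -100% = DMSO wells lacking GCK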
Outline: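 After 60 min equilibration at room temperature with anti-FLAG XL665 and anti-GST antibodies, FRET ratio (665/615 nm, excitation 320 nm) was read. Proteins: GST-GCK and FLAG-GKRP, each 5 nM, plus 2 uM S6P, pH 7.1 buffer; GCK-free wells define minimum signal.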

[4] = qHTS Assay for Identifying Gametocytocidal Compounds (AID 743244);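 note: % is set by controls: 0 for no effect and ±100 for the full control effect; actives lower the fluorescent signal which means gametocytes are killed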; conditions: P. falciparum 3D7 stage III-V gametocytes, alamarBlue, 72 h; max response: stronger effect = lower value
Outline: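 Viability read-out was resazurin reduction (alamarBlue, 24 h) measured at Ex 525/Em 598 nm. Beforehand, late-stage (III-V) 3D7 P. falciparum gametocytes at 20,000 cells/well were incubated with compound 72 h at 37C under 5% CO2.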

T1 sequence (P35557 whole entry, looked up): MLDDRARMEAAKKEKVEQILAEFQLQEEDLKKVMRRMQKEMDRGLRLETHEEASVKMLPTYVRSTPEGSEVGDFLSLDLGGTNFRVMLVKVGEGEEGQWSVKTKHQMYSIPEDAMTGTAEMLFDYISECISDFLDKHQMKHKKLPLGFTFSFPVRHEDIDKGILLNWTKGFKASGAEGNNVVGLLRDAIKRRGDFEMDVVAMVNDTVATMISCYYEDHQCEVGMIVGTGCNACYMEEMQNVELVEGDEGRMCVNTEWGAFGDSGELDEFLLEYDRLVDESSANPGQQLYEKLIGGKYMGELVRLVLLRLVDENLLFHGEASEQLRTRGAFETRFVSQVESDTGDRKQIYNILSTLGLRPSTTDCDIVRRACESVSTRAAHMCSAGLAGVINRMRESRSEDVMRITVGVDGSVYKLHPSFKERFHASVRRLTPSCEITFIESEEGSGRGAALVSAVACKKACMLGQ
T1 sequence (Q14397 whole entry, looked up): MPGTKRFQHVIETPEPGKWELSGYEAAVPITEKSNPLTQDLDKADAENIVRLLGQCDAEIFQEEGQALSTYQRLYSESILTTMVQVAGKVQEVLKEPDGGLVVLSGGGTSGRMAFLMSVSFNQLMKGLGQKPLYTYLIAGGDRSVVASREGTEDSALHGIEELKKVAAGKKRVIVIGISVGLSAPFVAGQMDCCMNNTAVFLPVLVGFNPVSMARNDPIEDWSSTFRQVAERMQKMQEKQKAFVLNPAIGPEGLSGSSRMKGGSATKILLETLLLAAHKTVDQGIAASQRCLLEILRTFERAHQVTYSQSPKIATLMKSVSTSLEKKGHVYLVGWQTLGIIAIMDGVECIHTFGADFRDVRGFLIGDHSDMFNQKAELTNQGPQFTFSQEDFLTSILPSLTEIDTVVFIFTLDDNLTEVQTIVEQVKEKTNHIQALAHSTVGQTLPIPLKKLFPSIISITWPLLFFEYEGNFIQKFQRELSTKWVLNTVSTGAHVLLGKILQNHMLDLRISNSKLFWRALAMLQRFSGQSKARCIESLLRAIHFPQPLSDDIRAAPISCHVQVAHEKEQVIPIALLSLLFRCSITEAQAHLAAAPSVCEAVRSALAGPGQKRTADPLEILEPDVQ

NC(C(=O)N[C@@H]1C(=O)N2C(C(=O)O)=C(Cl)CS[C@H]12)c1ccccc1 (stereo partly specified)
inactive: Potency [1] | Potency [2] | Potency [3] | max response [4] 8.93%

CC(=O)SC1CC2=CC(=O)CC[C@]2(C)C2CC[C@@]3(C)C(CC[C@@]34CCC(=O)O4)C12 (stereo partly specified)
inactive: Potency [1] | Potency [2] | Potency [3] | max response [4] 7.64%

NC(N)=N[C@@H](CCC(=O)O)C(=O)O
inactive: Potency [1] | Potency [2] | Potency [3] | max response [4] -1.42%

OC[C@H]1O[C@@H](n2cnc3cncnc32)[C@H](O)[C@@H]1O
inactive: Potency [1] | Potency [2] | Potency [3] | max response [4] 19.7%
